± gives the standard deviation. Whole data set: some 6,600 sequences, median “pre-steady-state target cleavage rate” near 0.07, cut for the highest 2% near 0.72. For the sample, the highest values were picked, then their nearest neighbours and some sequences at random.
What follows are sequences tested on MIWI (PIWIL1) piRISC loaded with Kctd7 piRNA (30 nt) (assay: pre-steady-state target cleavage rate (min^-1); MIWI and MILI are mouse PIWI proteins and EfPiwi is from a freshwater sponge; tags in brackets are library labels; higher = faster piRNA-guided slicing of the target). Details: guide: Kctd7 piRNA 5'p-UGUUAAUCUCUCAGAGAAGGUGACAGUGAU; auxiliary factor: 500 nM mouse GTSF1.
Procedure, shortened: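 In this Cleave-'n-Seq assay, uncleaved targets were sequenced and normalised to depth and to weakly complementary targets. They came from a transcribed, DNA-blocked target RNA library […] mixed with 1 nM active affinity-purified piRISC carrying one synthetic guide, with or without 500 nM GTSF1 partner protein, in HEPES–potassium acetate buffer at 33 °C for 0–8 or 0–960 min. After three trials were pooled and k3 was capped at 0.0001 min^-1, the pre-steady-state cleavage rate was obtained from a burst-and-steady-state fit.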
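Further: 1 nM active piRISC with 0.1 nM target library at 33 °C single turnover.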

| Sequence | pre-steady-state target cleavage rate |
| --- | --- |
| UUUCACUGUCACCUUCUCUGAGAGAUUAACA | 0.415 ± 0.04 |
| UAGUCUGUCACCUUCUCUGAGAGAUUAACA [g2:g26:cont:t1A] | 0.631 ± 0.026 |
| UUGUCUGUCACCUUCUCUGAGAGAUUAACA | 0.691 ± 0.031 |
| UUCACUGUGACGUUCUCUGAGAGAUUAACA | 0.59 ± 0.026 |
| UUGACUGUCACCUUCUCUGUGAGAUUAACA | 0.267 ± 0.011 |
| UAGUGUGUCACCUUCUCUGAGACUUUAUGA | 0.00826 ± 0.0044 |
| AUCAGUGUCACCUUGUCUGAGAGAUUAACA | 0.209 ± 0.029 |
| UUCACAGUCACCUUCUGUGAGAGAUUAACA | 0.363 ± 0.035 |
| AUCACUGUCACCUUGACUGAGAGAUUUUGA | 0.839 ± 0.22 |
| UACACUGUCUCCUUCUCUGAGAGAUUAACA | 0.599 ± 0.034 |
| AUCACUGUCACCUUCUCUGAGAGAUUAACU [g2:g30:cont:t1U] | 0.526 ± 0.057 |
| UAGACUGUCACCUUCUCUGAGAAGAUUAACA | 0.0399 ± 0.0084 |
| UACACUGUCACCUUCACUGAGAGUUUAACA | 0.356 ± 0.081 |
| UUCACUGUCACCGUCUCUGAGAGAUUAACA | 0.509 ± 0.022 |
| UAGACUGUCACUUCUCUGAGAGAUUAACA | 0.466 ± 0.041 |
| UAGUGUGUGACCUUCUCUGUGAGAUUAACA | 0.206 ± 0.016 |
| AUCACUGUCACCUUGUCUGAGAGAUUUUGA | 1.4 ± 0.36 |
| UACACUGGCACCUUCUCUGAGAGAUUAACA | 0.453 ± 0.12 |
| UUCACAGUCACCAUCUCUGAGAGAUUAACA | 0.747 ± 0.039 |
| UAGACUGUCACCUUCUCUGAGAGAUUAACG [g2:g27:cont:t1G] | 0.674 ± 0.034 |
| UUCACUGUCACGCUUCUCUGAGAGAUUAACA | 0.51 ± 0.02 |
| UACACUGUCACCUUCUGUGUGAGAUUAACA | 0.0849 ± 0.012 |

| Sequence | pre-steady-state target cleavage rate |
| --- | --- |
| UAGACUGUCAGCUUCUCUGAGAGAUUAACA | 0.753 ± 0.05 |
| UAGUCUGUCACCUCCUCUGAGAGAUUAACA | 0.726 ± 0.038 |
| UACACUGUCAACUUCUCUGAGAGAUUAACA | 0.796 ± 0.035 |
| UAGUCUAGUCACCUUCUCUGAGAGAUUAACA | 0.67 ± 0.035 |
| UAGUGACAGUGGUUUCUGAGAGAUUAACA | < 0.0001 |
| UAGUGACUCACCUUCUCUGAGAGAUUAAGA | 0.194 ± 0.031 |
| UACAGUGUCACCUUCUCUGAGUGAUUAACA | 0.0377 ± 0.0077 |
| UAGGCUGUCACCUUCUCUGAGAGAUUAACA | 0.803 ± 0.045 |
| AUCACUGUCACCUUUCUCUGAGAGAUUAACA | 0.599 ± 0.034 |
| UACACUGUCACCUUCUCAGAGAGAAUAACA | 0.076 ± 0.021 |
| UAGUGACAGACCUUCUCUGUGACAUUAACA | 0.00672 ± 0.0033 |
| UAGUGACACAGCUUCUCUGAGAGUUUAACA | 0.0412 ± 0.0084 |
| UACACUGUCACCUUCUCUGAGAGAUUAACU [g2:g28:cont:t1U] | 0.494 ± 0.059 |
| AUCACUGUCACCUUCACUGAGAGAUUUACA | 0.511 ± 0.082 |
| UAGUCUGUGACCUUCUGUGAGAGAUUAACA | 0.399 ± 0.028 |
| UUGUGUGUCACCUUCUCUGAGAGAUUAACA | 0.571 ± 0.025 |
| UAGACUGUCACCUUUCUCUGAGAGAUUAACA | 0.538 ± 0.039 |
| UAGUGUGUCACCUUCUCUGAGAGAUUAUCA | 0.219 ± 0.026 |
| UAGACUGUCACCUUCUCUCAGAGAUUAACA | 0.154 ± 0.016 |
| UAGUGACAGUGGAAGUCUGAGAUAUUAACA | < 0.0001 |
| UAGACUGUCACCUUCUGUGAGAGAUAUUGA | 0.0117 ± 0.004 |
| UAGUCGGUCACCUUCUCUGAGAGAUUAACA | 0.73 ± 0.037 |

| Sequence | pre-steady-state target cleavage rate |
| --- | --- |
| UACACGUGUCACCUUCUCUGAGAGAUUAACA | 0.563 ± 0.026 |
| UAGACUGUCACCUUCUCUCUCUCUAAUUGA [g13:g27:cont:t1A] | < 0.0001 |
| AUCACUGUCACCUUCUCUGAGAGAAUUAACA | 0.738 ± 0.13 |
| UAGUGCGUCACCUUCUCUGAGAGAUUAACA | 0.623 ± 0.04 |
| AUCACUGUCACCAUCUCUGUGAGAUUAACA | 0.259 ± 0.021 |
| UAGACUGUCAGCUUCUCUGAGAGAUUAAGA | 0.0909 ± 0.017 |
| UAGUGACUCACGUUCUCUGACAGAUUAACA | 0.00367 ± 0.0032 |
| AUCACUGUCACCUCCUCUGAGAGAUUAACA | 0.802 ± 0.033 |
| UAGUGUCUCACCUUCUCUGAGAGAUUAUCA | 0.239 ± 0.033 |
| UAGACUGUCACCUGCUCUGAGAGAUUAACA | 0.77 ± 0.043 |
| UUCUCUGUGACCUUCUCUGAGAGAUUAACA | 0.491 ± 0.023 |
| UAGUGACAGUCCUUCCUCUGAGAGAUUAACA | 0.27 ± 0.027 |
| UAGUCAGUCACCAUCUCUGAGAGAUUAACA | 0.706 ± 0.04 |
| UUCACUGUCACCUUCUCUGUGAGAUUAUCA | 0.106 ± 0.025 |
| UACACUGUACACCUUCUCUGAGAGAUUAACA | 0.623 ± 0.03 |
| UAGUGACUCACCUUCUCUGAGUGAUAAACA | 0.0392 ± 0.007 |
| AUACUGUCACCUUCUCUGAGAGAUUAACA | 0.756 ± 0.043 |
| UUCACUGAUCACCUUCUCUGAGAGAUUAACA | 0.653 ± 0.052 |
| UAGACUGUUACCUUCUCUGAGAGAUUAACA | 0.745 ± 0.039 |
| UUCACCGUCACCUUCUCUGAGAGAUUAACA | 0.698 ± 0.03 |
| UAGUGACACACCUUCUCAGAGAGAUUAAGA | 0.0233 ± 0.0077 |
| UAGUGAGUCACCUACUCUGAGAGAUUAAGA | 0.13 ± 0.021 |

| Sequence | pre-steady-state target cleavage rate |
| --- | --- |
| UAGUGUGUCACGAACUCUGAGAGAUUAACA | 0.0752 ± 0.0083 |
| UACACUGUCACCUUCUCUGAGUGAUUUACA | 0.0176 ± 0.0081 |
| UAGUGUGUCUCCUUCUCUGACAGAUUAACA | 0.386 ± 0.03 |
| UUCACUCGUCACCUUCUCUGAGAGAUUAACA | 0.78 ± 0.042 |
| UACACAGUCACCAUCUCUGAGAGAUUAACA | 0.833 ± 0.045 |
| UAGACUGUCACCCUUCUCUGAGAGAUUAACA | 0.517 ± 0.042 |
| UAGUCAGUCACCUUCUCUGAGAGAUUAACA | 0.722 ± 0.034 |
| UAGUGACUCACGUUCUCUGAGAGUUUAACA | 0.0255 ± 0.006 |
| UACACUGUCACCUCUCUCUGAGAGAUUAACA | 0.425 ± 0.029 |
| UACGACUGUCACCUUCUCUGAGAGAUUAACA | 0.746 ± 0.07 |
| AUCACUGUCACCUUCUCUGAGAGAUUUUGA | 0.0948 ± 0.023 |
| UACACUGCCACCUUCUCUGAGAGAUUAACA | 0.613 ± 0.035 |
| UUCACUGGCACCUUCUCUGAGAGAUUAACA | 0.728 ± 0.15 |
| UAGUGUGUCACCUUGUCUGAGAGAUUUUGA | 0.00982 ± 0.0057 |
| UAGUGACACACCAUCUCUGAGAGAAUAACA | 0.0218 ± 0.0057 |
| UAGUGACUCACCUUCUCUGAGAGAUUAACC [g2:g23:cont:t1C] | 0.303 ± 0.032 |
| UACACUGUCACCUUCUCUGAGAGAUUAACC [g2:g28:cont:t1C] | 0.391 ± 0.034 |
| UAGUGAGUCACCUUAUCUGAGAGAUUAACA | 0.363 ± 0.02 |
| UACACUGUGACCUUGUCUGAGAGAUUAACA | 0.0711 ± 0.013 |
| AUCUCUGUCACCUUCUCUCAGAGAUUAACA | 0.105 ± 0.0088 |

— the supplement of paper PMC10338343
